# Bioassay records deposited in PubChem BioAssay by National Center for Advancing Translational Sciences (NCATS).
# FBPA Giardia inh = blocks Giardia fructose-bisphosphate aldolase activity; A8B2U2; purified Giardia FBPA; Potency, µM (doses to about 59.6 µM), for inactives: at the top dose activity, negative = inhibition, hits mostly inhibitors; actives 0.71% (n = 290,000); further: potency means the concentration at half of the fitted maximal effect; on the % scale 0 is the no-effect control and ±100 the full control effect; nearly all actives have a fitted effect of over 55% in size
#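 Giardia FBPA (40 nM reagent) was preincubated 10 min at RT with compound (up to 57.5 uM final), then substrate plus GAPDH/TPI/NAD/arsenate coupling system with diaphorase/resazurin was added; resorufin fluorescence (525/598 nm) was read after 20 min.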
# LmPK inhibitor = LmPK (Leishmania mexicana) enzyme inhibition | purified LmPK, Kinase-Glo ATP luminescence, 1 h | Potency, µM (top dose mostly 57.5 µM), for the others: at the top dose activity change, negative = inhibition, actives largely listed as inhibitors | actives 0.37% (n = 290,000) | AID 1721; further: potency means the concentration at half of the fitted maximal effect; on the % scale 0 is the no-effect control and ±100 the full control effect
# Target sequence (Q27686 whole entry, looked up): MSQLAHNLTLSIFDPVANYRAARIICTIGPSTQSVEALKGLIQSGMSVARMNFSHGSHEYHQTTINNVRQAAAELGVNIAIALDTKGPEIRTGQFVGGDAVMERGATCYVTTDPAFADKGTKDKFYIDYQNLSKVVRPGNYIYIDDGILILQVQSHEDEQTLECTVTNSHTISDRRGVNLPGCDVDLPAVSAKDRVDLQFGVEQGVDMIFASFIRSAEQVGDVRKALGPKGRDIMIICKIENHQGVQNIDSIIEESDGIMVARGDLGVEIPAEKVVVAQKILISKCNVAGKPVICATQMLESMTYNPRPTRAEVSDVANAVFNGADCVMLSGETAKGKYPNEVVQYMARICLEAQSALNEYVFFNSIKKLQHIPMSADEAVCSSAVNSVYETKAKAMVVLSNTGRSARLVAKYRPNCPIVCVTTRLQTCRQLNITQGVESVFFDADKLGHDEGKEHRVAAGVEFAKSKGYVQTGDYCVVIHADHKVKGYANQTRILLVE
#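 Purified LmPK (0.1 nM) converted ADP (0.1 mM) to ATP with PEP (0.5 mM) in imidazole buffer pH 7.2 with KCl and MgCl2, 1 h at room temperature. ATP was read by Kinase-Glo luminescence; data normalized to uninhibited and no-enzyme controls.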
# CHX counter = affects cycloheximide protein synthesis inhibition readout, counter-screen | cell reporter, cycloheximide protein synthesis inhibition counterscreen | max response, % | actives 12% (n = 300,000); in the data active means max response mostly above about 13%, no sharp cut-off; inactive means mostly below about 14%; further: read at 38.3 µM for the half of the compounds with a filed dose; 0% is about no effect
# NS1 function inh = inhibitors of influenza NS1 protein function | Potency, µM (doses to about 46.1 µM), for inactives: top-dose activity, positive = more growth | actives 0.4% (n = 270,000); calls by dose curve; further: potency means the concentration at half of the fitted maximal effect; actives are rising curves; nearly all actives have a fitted effect of over 50% in size
#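 OD600 was taken as the measure of yeast growth restored by compound in an NS1-expressing S. cerevisiae strain. Cells had been washed out of glucose medium and diluted 1:100 into galactose -URA medium, pH 6.0.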
# Shiga inhibitor = Shiga toxin inhibition | Vero cells, Shiga toxin protein synthesis inhibition reporter | actives 9.2% (n = 290,000) | inhibition, % at 38.7 µM; in the data active means inhibition mostly above about 28%, no sharp cut-off; inactive means mostly below about 43%; further: 0% is about no effect
# * marks the source's active call; other numbers are inactive results; ? = inconclusive; / = not tested or not shown; + = active, no number; [ ] = another dose, or the depositor's remark. Shown are actives, neighbours in structure and some others; about 14% of the full set was active somewhere. Unless noted, the call rests on the fitted dose curve; in most records, active means well fitted curve in the direction sought with a large enough effect; inconclusive means small, poorly fitted or top-dose-only effect, or another doubt; inactive means no such curve, though single readings can be large; an effect the other way counts as inactive or inconclusive.
SMILES,FBPA Giardia inh,LmPK inhibitor,CHX counter,NS1 function inh,Shiga inhibitor
COc1ccc(Nc2nc3ccccc3n3cnnc23)cc1Cl,8%,-1%,35*,-4%,34
O=C(COc1ccc2c(c1)OCO2)Nc1nncs1,-10%,-1%,18*,-2%,33
O=C(C1CC1)N1N=C(c2ccccc2)CC1(O)C(F)(F)C(F)(F)F (stereo not given),5%,3%,4,-12%,/
C=C(C)C1COc2cc3oc(=O)ccc3cc2O1 (stereo not given),0%,/,/,/,/
NC(=O)Cn1c(=O)n(Cc2ccccc2)c(=O)c2cccnc21,4%,4%,-3,-2%,-8
COc1ccc(C)cc1N(C(=O)c1snc(C(N)=O)c1N)C(C(=O)NC1CCCCC1)c1ccc(C)o1 (stereo not given),1%,10%,-8,28%,-8
CCCCOC(=O)c1ccc(NC(=S)NC(=O)c2ccco2)cc1,/,-1%,6,10%,5
Cc1cc(C)c2nc(N3CCC(C(=O)N4CCN(C(=O)c5ccco5)CC4)CC3)sc2c1,7%,5%,-1,3%,-6
C#CCN1C(=O)S/C(=C\c2ccc(N3CCOCC3)cc2C)C1=O,2%,0%,24*,0%,70*
COc1cccc(/C=C/C(=O)OCC(=O)c2cc(C)n(CC3CCCO3)c2C)c1OC (stereo not given),0%,0%,-1,16%,-7
CCNC(=O)NC(=O)C(C)Oc1ccc(Br)cc1Br (stereo not given),0%,-4%,64*,/,98*
O=c1c2[nH]c3ccc(F)cc3c2nc2n1CCS2,0%,-6%,9,/,27
Cc1cc(C)nc(SCC(=O)Nc2ccc(Br)cn2)n1,1%,4%,-2,-1%,-13
CCN(CC)C(=S)SCC(=O)c1c(C)[nH]c2ccccc12,-10%,3%,15*,-5%,22
O=C(Cc1ccsc1)NNC(=O)c1cccc(Cl)c1,/,-4%,3,13%,3
COCCN1CCn2c(nc3cc([N+](=O)[O-])ccc32)C1,-3%,1%,-3,-59%,-4
CCOc1ccc(N(CC(=O)Nc2ccc(C)cc2)S(C)(=O)=O)cc1,13%,7%,37*,22%,66*
[O-]/C(=C(\C(=S)Nc1ccc(SC(F)F)cc1)[n+]1cccc(CO)c1)c1ccc(Cl)s1,-18%,3%,12,/,-5
O=C(Nc1ccon1)c1ccc(OC2CCCC2)cc1,-7%,-1%,64*,-18%,92*
COCCNC(=O)/C(C#N)=C/c1ccc2c(c1)OCO2,-1%,-18%,19*,6%,41*
CS(=O)(=O)Nc1c(O)ccc2c1CCC[C@H]2C1=NCCN1,1%,/,/,/,/
CCCn1c(-c2ccc(F)cc2)nc2c(NCCN3CCCC3)nc(C)nc21,3%,/,/,/,/
COC(=O)c1c(-c2ccccc2)csc1NC1=NS(=O)(=O)c2ccccc21,27%,-4%,62*,19%,+
Cc1cc[n+](CC(=O)c2cc3ccccc3oc2=O)cc1,-10%,-2%,60*,?,+
N#Cc1cccn1-c1nccc(-c2cccs2)n1,-1%,10%,29*,/,77*
SMILES,FBPA Giardia inh,LmPK inhibitor,CHX counter,NS1 function inh,Shiga inhibitor
O=C(CNc1ccc(Br)cc1)c1ccccc1,-1%,-24%,18*,-21%,21
C/C(=N\NC(=O)c1ccc2c(c1)OCO2)c1ccc(C(=O)O)s1,-4%,-15%,31*,4%,54*
COc1ccc(-c2c(NC(=O)c3ccco3)n(C)c3ccccc3c2=O)cc1,-11%,3%,0,-9%,10
Cc1cc(C)n(CCc2nc(-c3cc4ccccc4o3)cs2)n1,1%,2%,23,-9%,45
c1csc(-c2nc3nc4ccccc4nc3n2Cc2ccc3c(c2)OCO3)c1,?,-2%,12*,-14%,33*
Cc1nc2c3cnn(-c4ccccc4)c3ncn2n1,2%,0%,21*,8%,34*
O=C1c2cccc(O)c2C(=O)c2c(O)cccc21,-18%,3%,0,-13%,-6
O=C1CC(Sc2nnc(-c3ccccc3)o2)C(=O)N1c1ccccc1 (stereo not given),0%,4%,22*,-83%,49*
Cc1ccc([N+](=O)[O-])cc1S(=O)(=O)N(C)C,-3%,/,-1,-3%,-1
Cc1ccccc1C[C@H](C(=O)O)N1C(=O)c2ccc(C(=O)O)cc2C1=O,5%,/,-8,/,-10
O=C(Nc1ccc(F)cc1F)c1ccc(-n2cccn2)nc1,0%,-11%,16*,/,18
Cc1nc2cc(-c3sccc3-n3cccc3)nn2c(C)c1C,2%,1%,34*,21%,60*
c1ccc(CNCCNCc2ccccc2)cc1,5%,/,-4,/,-4
COc1ccc(NC(=O)Cn2cc(S(=O)(=O)N3CCN(c4ccccc4F)CC3)c3ccccc3c2=O)cc1Cl,/,/,17,/,19
COc1ncc2nc(-c3ccc(F)cc3)c(=O)n(Cc3ccc(F)cc3)c2n1,0%,/,/,/,/
COc1cc2c(cc1OC)C1C(=O)c3c(O)cc4c(c3OC1CO2)C=CC(C)(C)O4 (stereo not given),-30%,/,/,/,/
COC(=O)c1ccc(/C=C(\C#N)c2nc3ccccc3s2)cc1,0%,-1%,12,-10%,37
Cc1c(C(=O)c2ccc(Cl)c(Cl)c2)cnc2cc3c(cc12)OCO3,0%,8%,-2,5%,-5
O=C(Nc1ccc(F)cc1)c1cccnc1,1%,-3%,-4,-8%,-8
CCCCCC(=O)N/N=C/c1ccc(N(C)C)cc1,0%,-1%,18*,-31%,23
COC(=O)c1ccc(NC(=S)NC2CCCCC2C)cc1 (stereo not given),1%,0%,25*,-19%,16
Cc1cc2ccccn2c1C(=S)NC(=O)c1ccccc1,10%,-6%,16,-3%,37*
NC(=O)c1c(NC(=S)Nc2ccc(F)cc2)sc2c1CCCC2,-26%,2%,18*,0%,40
CC(C)OCCCNC(=O)c1ccc(NC(=O)C2=CSCCO2)cc1,/,-12%,1,-8%,5
CCCCSc1ncc(C(=O)OCC)c(N)n1,-1%,-8%,46*,-9%,68*
Cc1nnc(NC(=O)c2ccc3ccccc3n2)s1,-8%,4%,38*,/,110*
Cc1nnc2nc(-c3ccccc3)nc(-c3ccccc3)n12,4%,3%,4,0%,-2
Cc1ccc(/C(N)=N/OC(=O)CCC2CCCCC2)cc1,2%,0%,14*,-33%,38
Cc1ccc(C(=O)NCc2ccc3c(c2)OCO3)c(C)c1,14%,-3%,11,-18%,17
COc1ccc(CC(=O)Nc2ccc3c(c2)CCC3)cc1OC,1%,7%,12,-9%,4
